# Laboratory results reported in paper PMC7862700, “An all-to-all approach to the identification of sequence-specific readers for epigenetic DNA modifications on cytosine”.
# How the values were obtained:
# Assay in all cases: DAPPL (digital affinity profiling via proximity ligation, sequencing); 10 mM Tris-HCl pH 7.5, 50 mM NaCl, 1 mM DTT, 4% glycerol, room temperature, 30 min; GST-TFs on glutathione beads, 16-mer random dsDNA library, 0.1% formaldehyde crosslink after washing; high values mean tight binding
# FLI1 = target: T1, FLI1 (Homo sapiens, UniProt Q01543 1-452); settings: protein: recombinant; tags: N-terminal GST; dsDNA, one strand shown
# T1 sequence: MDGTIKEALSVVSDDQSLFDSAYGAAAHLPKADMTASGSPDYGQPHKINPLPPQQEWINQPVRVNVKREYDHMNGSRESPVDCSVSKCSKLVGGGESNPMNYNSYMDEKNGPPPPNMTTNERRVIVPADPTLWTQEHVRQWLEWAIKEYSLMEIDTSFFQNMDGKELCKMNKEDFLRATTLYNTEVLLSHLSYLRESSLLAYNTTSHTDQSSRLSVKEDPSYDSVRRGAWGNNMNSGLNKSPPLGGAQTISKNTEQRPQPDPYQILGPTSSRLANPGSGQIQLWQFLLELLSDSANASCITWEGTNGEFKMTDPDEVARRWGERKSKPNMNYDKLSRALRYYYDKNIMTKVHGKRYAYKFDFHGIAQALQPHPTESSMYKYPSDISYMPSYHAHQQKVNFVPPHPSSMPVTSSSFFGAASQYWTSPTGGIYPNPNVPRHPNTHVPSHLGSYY
# How it was run: (§1)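 Pools of DNA-barcoded human transcription factors, expressed in yeast as GST fusions on glutathione beads and combined with a tag-only sample, were incubated with 200 nmole of a 16-mer random double-stranded DNA library. Incubation took 30 min at room temperature in Tris/NaCl/DTT/glycerol buffer and was followed by washing, 0.1% formaldehyde crosslinking, proximity ligation (BsaI/T4 ligase, 1 h, 37 °C), PCR amplification and sequencing on an Illumina NextSeq500. Binding signal is the ratio of a hexamer's read frequency for a factor to its frequency for the tag-only sample.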
# ELK1 = target: T2, ELK1 (Homo sapiens, UniProt P19419 1-428); settings: protein: recombinant; tags: N-terminal GST; dsDNA, one strand shown
# T2 sequence: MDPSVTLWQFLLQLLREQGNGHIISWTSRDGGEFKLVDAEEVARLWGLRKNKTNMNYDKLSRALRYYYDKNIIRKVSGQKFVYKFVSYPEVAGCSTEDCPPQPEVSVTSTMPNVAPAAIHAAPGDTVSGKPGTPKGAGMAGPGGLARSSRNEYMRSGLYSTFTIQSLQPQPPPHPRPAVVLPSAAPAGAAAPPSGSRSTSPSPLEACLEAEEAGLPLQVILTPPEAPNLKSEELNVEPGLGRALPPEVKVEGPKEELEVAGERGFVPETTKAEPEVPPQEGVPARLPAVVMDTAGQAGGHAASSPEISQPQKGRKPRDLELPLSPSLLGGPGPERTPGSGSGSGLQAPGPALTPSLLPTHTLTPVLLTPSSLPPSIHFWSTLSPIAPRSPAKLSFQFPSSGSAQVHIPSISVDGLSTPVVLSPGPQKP
# How it was run: as §1
# GABPA = target: T3, GABPA (Homo sapiens, UniProt Q06546 1-454); settings: protein: recombinant; tags: N-terminal GST; dsDNA, one strand shown
# T3 sequence: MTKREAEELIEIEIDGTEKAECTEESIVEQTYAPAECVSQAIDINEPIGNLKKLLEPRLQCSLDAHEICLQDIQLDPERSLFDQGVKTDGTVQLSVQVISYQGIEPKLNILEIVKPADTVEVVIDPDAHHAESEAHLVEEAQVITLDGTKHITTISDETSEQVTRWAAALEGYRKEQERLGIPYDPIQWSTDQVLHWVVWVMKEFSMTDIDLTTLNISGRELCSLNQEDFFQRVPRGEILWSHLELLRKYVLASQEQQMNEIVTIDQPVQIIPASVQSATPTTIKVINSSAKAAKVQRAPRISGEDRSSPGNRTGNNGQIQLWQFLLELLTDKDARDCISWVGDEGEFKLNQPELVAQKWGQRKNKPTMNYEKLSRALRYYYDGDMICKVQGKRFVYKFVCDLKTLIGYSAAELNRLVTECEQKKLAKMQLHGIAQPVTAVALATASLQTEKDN
# How it was run: as §1
# ERG = target: T4, ERG (Homo sapiens, UniProt P11308 1-479); settings: protein: recombinant; tags: N-terminal GST; dsDNA, one strand shown
# T4 sequence: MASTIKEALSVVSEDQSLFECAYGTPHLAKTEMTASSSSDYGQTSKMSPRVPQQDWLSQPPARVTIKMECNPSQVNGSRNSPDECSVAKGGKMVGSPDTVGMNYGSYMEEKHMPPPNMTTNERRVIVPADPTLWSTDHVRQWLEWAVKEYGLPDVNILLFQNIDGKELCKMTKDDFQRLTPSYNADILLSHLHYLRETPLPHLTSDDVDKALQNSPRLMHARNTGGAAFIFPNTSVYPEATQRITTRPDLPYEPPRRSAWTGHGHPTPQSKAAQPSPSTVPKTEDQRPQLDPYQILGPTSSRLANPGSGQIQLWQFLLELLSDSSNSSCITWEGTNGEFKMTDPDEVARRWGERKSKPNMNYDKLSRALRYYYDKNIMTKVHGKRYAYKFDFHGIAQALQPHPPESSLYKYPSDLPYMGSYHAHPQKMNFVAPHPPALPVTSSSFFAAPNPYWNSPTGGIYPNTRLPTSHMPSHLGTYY
# How it was run: as §1
# ELF1 = ELF1 (Homo sapiens, UniProt P32519 1-619); settings: protein: recombinant; tags: N-terminal GST; dsDNA, one strand shown
# Sequence of ELF1 (P32519 whole entry): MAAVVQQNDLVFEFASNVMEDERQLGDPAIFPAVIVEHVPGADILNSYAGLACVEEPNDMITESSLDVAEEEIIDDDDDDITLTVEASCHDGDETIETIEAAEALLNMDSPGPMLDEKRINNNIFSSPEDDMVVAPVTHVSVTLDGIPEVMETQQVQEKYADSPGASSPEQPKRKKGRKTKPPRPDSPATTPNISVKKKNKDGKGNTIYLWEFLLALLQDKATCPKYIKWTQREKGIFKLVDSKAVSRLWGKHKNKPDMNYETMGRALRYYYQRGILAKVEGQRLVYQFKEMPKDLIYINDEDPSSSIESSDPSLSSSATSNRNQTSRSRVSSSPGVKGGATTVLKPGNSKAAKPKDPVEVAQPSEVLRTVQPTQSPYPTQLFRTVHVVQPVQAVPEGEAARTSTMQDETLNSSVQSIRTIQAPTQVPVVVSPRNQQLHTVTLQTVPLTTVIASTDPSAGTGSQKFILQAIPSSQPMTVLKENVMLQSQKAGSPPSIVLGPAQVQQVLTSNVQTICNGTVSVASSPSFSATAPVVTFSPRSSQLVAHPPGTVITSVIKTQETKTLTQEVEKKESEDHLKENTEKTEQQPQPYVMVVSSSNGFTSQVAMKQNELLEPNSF
# How it was run: as §1
# EHF = target: T5, EHF (Homo sapiens, UniProt Q9NZC4 1-300); settings: protein: recombinant; tags: N-terminal GST; dsDNA, one strand shown
# T5 sequence: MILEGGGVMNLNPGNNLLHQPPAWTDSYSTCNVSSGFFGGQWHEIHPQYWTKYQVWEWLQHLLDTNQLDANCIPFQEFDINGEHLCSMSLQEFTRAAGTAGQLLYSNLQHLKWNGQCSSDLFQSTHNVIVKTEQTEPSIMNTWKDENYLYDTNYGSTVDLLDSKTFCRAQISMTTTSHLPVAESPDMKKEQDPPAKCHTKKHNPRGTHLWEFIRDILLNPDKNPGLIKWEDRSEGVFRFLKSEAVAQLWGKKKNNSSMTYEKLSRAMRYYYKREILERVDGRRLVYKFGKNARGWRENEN
# How it was run: as §1
# SPI1 = SPI1 (Homo sapiens, UniProt P17947 1-270); settings: protein: recombinant; tags: N-terminal GST; dsDNA, one strand shown
# How it was run: as §1
# SPIB = SPIB (Homo sapiens, UniProt Q01892 1-262); settings: protein: recombinant; tags: N-terminal GST; dsDNA, one strand shown
# Sequence of SPIB (Q01892 whole entry): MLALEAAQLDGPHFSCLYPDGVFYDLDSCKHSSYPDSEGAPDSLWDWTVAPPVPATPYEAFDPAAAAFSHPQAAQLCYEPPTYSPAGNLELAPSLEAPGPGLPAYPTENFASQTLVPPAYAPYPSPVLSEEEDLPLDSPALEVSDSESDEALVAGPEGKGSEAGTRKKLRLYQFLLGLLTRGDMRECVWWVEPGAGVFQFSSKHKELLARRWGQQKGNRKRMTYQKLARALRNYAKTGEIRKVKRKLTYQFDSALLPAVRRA
# How it was run: as §1
# ELK3 = target: T6, ELK3 (Homo sapiens, UniProt P41970 1-407); settings: protein: recombinant; tags: N-terminal GST; dsDNA, one strand shown
# T6 sequence: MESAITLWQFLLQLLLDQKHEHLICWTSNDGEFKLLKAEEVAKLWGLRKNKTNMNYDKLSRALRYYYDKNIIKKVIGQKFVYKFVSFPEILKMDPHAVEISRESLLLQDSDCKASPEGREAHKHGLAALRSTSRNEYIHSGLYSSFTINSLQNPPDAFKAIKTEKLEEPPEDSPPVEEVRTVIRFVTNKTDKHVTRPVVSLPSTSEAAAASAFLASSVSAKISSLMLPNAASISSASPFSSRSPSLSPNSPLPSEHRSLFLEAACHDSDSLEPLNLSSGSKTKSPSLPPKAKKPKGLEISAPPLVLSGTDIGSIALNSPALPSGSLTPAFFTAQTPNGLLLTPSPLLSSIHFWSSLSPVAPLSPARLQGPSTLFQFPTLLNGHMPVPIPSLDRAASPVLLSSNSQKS
# How it was run: as §1
# FEV = target: T7, FEV (Homo sapiens, UniProt Q99581 1-238); settings: protein: recombinant; tags: N-terminal GST; dsDNA, one strand shown
# T7 sequence: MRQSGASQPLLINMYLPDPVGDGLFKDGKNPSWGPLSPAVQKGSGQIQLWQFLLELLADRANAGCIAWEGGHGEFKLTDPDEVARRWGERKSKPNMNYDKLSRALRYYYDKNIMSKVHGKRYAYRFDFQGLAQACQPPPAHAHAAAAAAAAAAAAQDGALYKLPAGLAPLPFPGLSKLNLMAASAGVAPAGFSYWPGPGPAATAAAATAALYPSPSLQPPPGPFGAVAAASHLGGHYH
# How it was run: as §1
# ETV5 = ETV5 (Homo sapiens, UniProt P41161 1-510); settings: protein: recombinant; tags: N-terminal GST; dsDNA, one strand shown
# Sequence of ETV5 (P41161 whole entry): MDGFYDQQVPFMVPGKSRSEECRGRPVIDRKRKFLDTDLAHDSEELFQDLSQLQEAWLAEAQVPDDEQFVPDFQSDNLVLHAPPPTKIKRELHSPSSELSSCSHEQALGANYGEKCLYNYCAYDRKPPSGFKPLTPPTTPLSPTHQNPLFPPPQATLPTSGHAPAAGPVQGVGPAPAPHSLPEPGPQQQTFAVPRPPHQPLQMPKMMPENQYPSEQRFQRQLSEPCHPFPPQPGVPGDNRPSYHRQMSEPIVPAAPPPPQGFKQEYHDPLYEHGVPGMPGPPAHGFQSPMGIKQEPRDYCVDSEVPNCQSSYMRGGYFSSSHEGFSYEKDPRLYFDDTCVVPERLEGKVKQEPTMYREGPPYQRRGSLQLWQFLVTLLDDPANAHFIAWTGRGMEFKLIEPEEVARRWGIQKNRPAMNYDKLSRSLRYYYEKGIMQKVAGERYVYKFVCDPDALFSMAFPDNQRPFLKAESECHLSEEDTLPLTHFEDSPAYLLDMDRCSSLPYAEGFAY
# How it was run: as §1
# HSF1 = HSF1 (Homo sapiens, UniProt Q00613 1-529); settings: protein: recombinant; tags: N-terminal GST; chain copies: 3; dsDNA, one strand shown
# Sequence of HSF1 (Q00613 whole entry): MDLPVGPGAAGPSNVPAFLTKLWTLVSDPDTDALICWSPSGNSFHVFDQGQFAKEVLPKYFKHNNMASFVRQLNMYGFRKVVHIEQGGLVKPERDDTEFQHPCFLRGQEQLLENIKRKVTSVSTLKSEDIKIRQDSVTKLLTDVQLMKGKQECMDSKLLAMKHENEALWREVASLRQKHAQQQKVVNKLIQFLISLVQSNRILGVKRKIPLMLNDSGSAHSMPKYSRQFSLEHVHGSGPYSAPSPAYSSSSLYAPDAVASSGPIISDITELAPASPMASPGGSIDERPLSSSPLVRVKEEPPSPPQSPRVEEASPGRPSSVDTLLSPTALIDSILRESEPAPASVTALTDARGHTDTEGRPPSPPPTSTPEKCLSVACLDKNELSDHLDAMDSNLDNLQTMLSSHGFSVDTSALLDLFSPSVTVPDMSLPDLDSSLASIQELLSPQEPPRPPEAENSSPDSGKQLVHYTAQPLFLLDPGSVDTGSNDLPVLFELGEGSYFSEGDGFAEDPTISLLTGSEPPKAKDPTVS
# How it was run: as §1
# SPIC = target: T8, SPIC (Homo sapiens, UniProt Q8N5J4 1-248); settings: protein: recombinant; tags: N-terminal GST; dsDNA, one strand shown
# T8 sequence: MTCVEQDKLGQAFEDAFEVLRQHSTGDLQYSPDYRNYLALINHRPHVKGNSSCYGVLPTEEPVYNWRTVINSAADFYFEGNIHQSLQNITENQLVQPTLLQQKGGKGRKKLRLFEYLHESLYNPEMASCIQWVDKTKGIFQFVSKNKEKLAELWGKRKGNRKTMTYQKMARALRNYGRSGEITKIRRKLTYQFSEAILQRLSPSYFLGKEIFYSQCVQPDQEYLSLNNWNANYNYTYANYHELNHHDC
# How it was run: as §1
# ELF4 = ELF4 (Homo sapiens, UniProt Q99607 1-663); settings: protein: recombinant; tags: N-terminal GST; dsDNA, one strand shown
# Sequence of ELF4 (Q99607 whole entry): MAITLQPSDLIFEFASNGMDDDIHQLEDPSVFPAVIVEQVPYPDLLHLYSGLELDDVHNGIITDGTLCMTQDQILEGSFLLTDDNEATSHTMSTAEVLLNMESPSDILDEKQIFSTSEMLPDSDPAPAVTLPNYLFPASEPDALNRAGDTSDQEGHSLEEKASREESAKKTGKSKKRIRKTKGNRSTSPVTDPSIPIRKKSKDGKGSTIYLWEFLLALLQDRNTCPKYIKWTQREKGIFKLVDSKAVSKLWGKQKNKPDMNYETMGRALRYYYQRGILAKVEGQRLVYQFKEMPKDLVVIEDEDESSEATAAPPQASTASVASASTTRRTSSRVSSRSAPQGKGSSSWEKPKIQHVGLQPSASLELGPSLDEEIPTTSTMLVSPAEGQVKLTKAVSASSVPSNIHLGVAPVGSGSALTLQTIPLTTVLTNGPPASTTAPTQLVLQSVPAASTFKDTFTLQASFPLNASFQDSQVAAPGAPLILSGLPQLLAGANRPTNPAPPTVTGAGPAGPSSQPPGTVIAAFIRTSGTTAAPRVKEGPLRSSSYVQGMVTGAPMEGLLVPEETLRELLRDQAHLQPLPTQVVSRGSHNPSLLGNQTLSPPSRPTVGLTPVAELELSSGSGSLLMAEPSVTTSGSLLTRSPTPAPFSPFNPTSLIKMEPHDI
# How it was run: as §1
# ELK4 = target: T9, ELK4 (Homo sapiens, UniProt P28324-2 1-405); settings: protein: recombinant; tags: N-terminal GST; dsDNA, one strand shown
# T9 sequence: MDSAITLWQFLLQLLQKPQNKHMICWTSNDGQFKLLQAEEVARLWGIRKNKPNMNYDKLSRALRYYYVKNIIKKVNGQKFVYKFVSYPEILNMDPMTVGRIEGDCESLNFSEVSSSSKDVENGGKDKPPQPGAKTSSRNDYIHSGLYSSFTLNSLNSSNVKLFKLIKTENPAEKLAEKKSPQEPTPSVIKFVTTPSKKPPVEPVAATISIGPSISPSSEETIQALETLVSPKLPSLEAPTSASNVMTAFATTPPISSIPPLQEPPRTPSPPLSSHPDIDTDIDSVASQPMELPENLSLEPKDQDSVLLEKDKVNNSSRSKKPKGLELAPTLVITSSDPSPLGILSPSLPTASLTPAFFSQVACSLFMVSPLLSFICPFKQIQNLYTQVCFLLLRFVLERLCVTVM
# How it was run: as §1
# ETV2 = target: T10, ETV2 (Homo sapiens, UniProt O00321 1-342); settings: protein: recombinant; tags: N-terminal GST; dsDNA, one strand shown
# T10 sequence: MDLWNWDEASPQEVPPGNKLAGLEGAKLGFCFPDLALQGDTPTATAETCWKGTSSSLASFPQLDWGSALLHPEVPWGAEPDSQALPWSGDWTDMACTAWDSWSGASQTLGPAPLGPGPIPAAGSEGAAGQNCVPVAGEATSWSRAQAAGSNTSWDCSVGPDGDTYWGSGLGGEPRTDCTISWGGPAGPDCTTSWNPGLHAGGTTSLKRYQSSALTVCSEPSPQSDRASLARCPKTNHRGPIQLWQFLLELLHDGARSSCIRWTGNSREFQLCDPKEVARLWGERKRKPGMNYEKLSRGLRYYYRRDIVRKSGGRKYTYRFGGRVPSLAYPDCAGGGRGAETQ
# How it was run: as §1
# ELF3 = target: T11, ELF3 (Homo sapiens, UniProt P78545 1-371); settings: protein: recombinant; tags: N-terminal GST; dsDNA, one strand shown
# T11 sequence: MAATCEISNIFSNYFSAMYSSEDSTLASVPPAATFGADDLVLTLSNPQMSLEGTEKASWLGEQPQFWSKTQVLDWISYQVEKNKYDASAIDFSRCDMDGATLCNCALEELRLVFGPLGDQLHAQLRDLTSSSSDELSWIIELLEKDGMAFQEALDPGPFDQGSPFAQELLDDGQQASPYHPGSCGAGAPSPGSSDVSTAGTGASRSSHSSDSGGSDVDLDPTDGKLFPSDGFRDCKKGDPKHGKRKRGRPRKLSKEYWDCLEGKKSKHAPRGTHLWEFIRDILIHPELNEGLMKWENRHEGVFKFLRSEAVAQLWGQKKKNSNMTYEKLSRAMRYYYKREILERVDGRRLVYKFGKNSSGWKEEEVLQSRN
# How it was run: as §1
# CRX = CRX (Homo sapiens, UniProt O43186 1-299); settings: protein: recombinant; tags: N-terminal GST; dsDNA, one strand shown
# Sequence of CRX (O43186 whole entry): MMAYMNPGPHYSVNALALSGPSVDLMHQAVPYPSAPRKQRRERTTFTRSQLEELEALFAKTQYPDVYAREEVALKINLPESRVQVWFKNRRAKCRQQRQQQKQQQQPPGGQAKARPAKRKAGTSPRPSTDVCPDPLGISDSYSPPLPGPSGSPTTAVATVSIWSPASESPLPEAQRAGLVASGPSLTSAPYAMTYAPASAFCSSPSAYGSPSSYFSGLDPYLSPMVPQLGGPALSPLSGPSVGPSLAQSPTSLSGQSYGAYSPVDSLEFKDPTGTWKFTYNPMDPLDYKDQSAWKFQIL
# How it was run: as §1
# ETV1 = ETV1 (Homo sapiens, UniProt P50549 1-477); settings: protein: recombinant; tags: N-terminal GST; dsDNA, one strand shown
# Sequence of ETV1 (P50549 whole entry): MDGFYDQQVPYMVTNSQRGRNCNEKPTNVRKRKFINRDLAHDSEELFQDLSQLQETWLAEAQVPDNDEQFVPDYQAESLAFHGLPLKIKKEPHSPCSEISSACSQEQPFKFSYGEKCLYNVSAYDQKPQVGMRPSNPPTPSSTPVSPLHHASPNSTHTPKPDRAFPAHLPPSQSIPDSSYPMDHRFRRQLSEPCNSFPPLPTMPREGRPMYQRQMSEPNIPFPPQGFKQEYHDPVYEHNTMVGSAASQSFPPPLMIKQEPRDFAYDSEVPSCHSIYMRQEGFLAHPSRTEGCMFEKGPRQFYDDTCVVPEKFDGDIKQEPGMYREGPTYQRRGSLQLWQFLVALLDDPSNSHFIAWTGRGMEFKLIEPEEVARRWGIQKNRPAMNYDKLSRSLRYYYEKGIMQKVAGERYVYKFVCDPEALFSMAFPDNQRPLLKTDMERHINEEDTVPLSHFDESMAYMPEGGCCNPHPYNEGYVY
# How it was run: as §1
sequence,measurement,setting,value
TACTCT,binding signal,FLI1,"1.37 fold enrichment (6-mer frequency, TF over GST control)"
same,binding signal,ELK1,"1.5 fold enrichment (6-mer frequency, TF over GST control)"
same,binding signal,GABPA,"1.52 fold enrichment (6-mer frequency, TF over GST control)"
same,binding signal,ERG,"1.34 fold enrichment (6-mer frequency, TF over GST control)"
same,binding signal,ELF1,"1.42 fold enrichment (6-mer frequency, TF over GST control)"
same,binding signal,EHF,"1.45 fold enrichment (6-mer frequency, TF over GST control)"
same,binding signal,SPI1,"1.44 fold enrichment (6-mer frequency, TF over GST control)"
same,binding signal,SPIB,"1.33 fold enrichment (6-mer frequency, TF over GST control)"
same,binding signal,ELK3,"1.56 fold enrichment (6-mer frequency, TF over GST control)"
same,binding signal,FEV,"1.33 fold enrichment (6-mer frequency, TF over GST control)"
same,binding signal,ETV5,"1.45 fold enrichment (6-mer frequency, TF over GST control)"
same,binding signal,HSF1,"1.37 fold enrichment (6-mer frequency, TF over GST control)"
same,binding signal,SPIC,"1.28 fold enrichment (6-mer frequency, TF over GST control)"
same,binding signal,ELF4,"1.42 fold enrichment (6-mer frequency, TF over GST control)"
same,binding signal,ELK4,"1.44 fold enrichment (6-mer frequency, TF over GST control)"
same,binding signal,ETV2,"1.43 fold enrichment (6-mer frequency, TF over GST control)"
same,binding signal,ELF3,"1.49 fold enrichment (6-mer frequency, TF over GST control)"
same,binding signal,CRX,"1.6 fold enrichment (6-mer frequency, TF over GST control)"
same,binding signal,ETV1,"1.47 fold enrichment (6-mer frequency, TF over GST control)"
